Assay outcomes (PubChem)
PLK1 PBD inh = inhibitors of human PLK1 polo-box domain binding; P53350; Plk1 PBD binding of FITC phosphopeptide, fluorescence polarization; Potency, µM, without a hit: max response, negative = inhibition, most hits filed as inhibitors; 360,000 compounds, 2.8% hits; also: series mostly up to about 57 µM; nearly all actives have a fitted effect of over 65% in size
VDR inh = blocks the human vitamin D receptor; AID 504847; Potency, µM, for the others: max response, negative = inhibition, actives largely listed as inhibitors; P11473; VDR-SRC2-3 peptide fluorescence polarization, 2 h; 400,000 compounds, 0.93% hits
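After 23 nl compound addition and a short centrifugation, plates sat for 2 hours at ambient temperature; polarization of fluorescence then indicated loss of VDR binding to peptide SRC2-3.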
DT40 TDP1 CPT = DT40-hTDP1 cell growth loss with CPT | chicken DT40 Tdp1-/-;hTDP1 cells + 20 nM CPT, ATP luminescence, 48 h | Potency, µM (highest dose often 46.2 µM), without a hit: top-dose activity change, negative = growth inhibition, hits mostly inhibitors | 420,000 compounds, 12% hits; also: nearly all actives have a fitted effect of over 55% in size
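Chicken DT40 Tdp1-/- cells complemented with human TDP1, 400 cells/well, exposed to compounds plus 20 nM camptothecin for at least 48 h at 37 C; viability read as ATP content by CellTiter-Glo luminescence.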
DT40 TDP1 no CPT = qHTS for Inhibitors of human tyrosyl-DNA phosphodiesterase 1 (TDP1): qHTS in cells in absence of CPT; DT40 Tdp1-/- hTDP1 cells, no CPT, ATP luminescence, 48 h; Potency, µM (doses to about 46.2 µM), inactives show at the highest dose activity change, negative = growth inhibition, hits mostly inhibitors; 420,000 compounds, 15% hits; AID 686978, 2013; also: nearly all actives have a fitted effect of over 55% in size
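Luminescent ATP content (CellTiter-Glo) served as the growth readout. Knockout chicken DT40 cells expressing human TDP1 were exposed to compounds without camptothecin for a minimum 48 hr at 37 °C.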
KAT2A inh = inhibitors of human GCN5L2 histone acetyltransferase. GCN5L2 HAT assay, ThioGlo1 CoA-SH fluorescence. 390,000 compounds, 0.21% hits. Potency, µM (titrated, usually from 58.9 µM), for inactives: at the top dose activity change, negative = inhibition, most hits filed as inhibitors. Q92830. AID 504327
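Titration-based screen in which CoA formation is detected via maleimide probe ThioGlo1 (50uM) turning fluorescent on thiol reaction; substrates H3(1-25) 75uM and acetyl-CoA 70uM, GCN5L2 20nM, 20 min incubation at room temperature.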
TDP1 block = TDP1 (human) enzyme inhibition. 350,000 compounds, 0.28% hits. Q9NUW8. Potency, µM (doses to about 130 µM), without a hit: at the highest dose activity change, negative = inhibition, actives largely listed as inhibitors. recombinant TDP1, AlphaScreen DNA substrate cleavage; also: nearly all actives have a fitted effect of over 40% in size
Target sequence (Q9NUW8 whole entry, looked up): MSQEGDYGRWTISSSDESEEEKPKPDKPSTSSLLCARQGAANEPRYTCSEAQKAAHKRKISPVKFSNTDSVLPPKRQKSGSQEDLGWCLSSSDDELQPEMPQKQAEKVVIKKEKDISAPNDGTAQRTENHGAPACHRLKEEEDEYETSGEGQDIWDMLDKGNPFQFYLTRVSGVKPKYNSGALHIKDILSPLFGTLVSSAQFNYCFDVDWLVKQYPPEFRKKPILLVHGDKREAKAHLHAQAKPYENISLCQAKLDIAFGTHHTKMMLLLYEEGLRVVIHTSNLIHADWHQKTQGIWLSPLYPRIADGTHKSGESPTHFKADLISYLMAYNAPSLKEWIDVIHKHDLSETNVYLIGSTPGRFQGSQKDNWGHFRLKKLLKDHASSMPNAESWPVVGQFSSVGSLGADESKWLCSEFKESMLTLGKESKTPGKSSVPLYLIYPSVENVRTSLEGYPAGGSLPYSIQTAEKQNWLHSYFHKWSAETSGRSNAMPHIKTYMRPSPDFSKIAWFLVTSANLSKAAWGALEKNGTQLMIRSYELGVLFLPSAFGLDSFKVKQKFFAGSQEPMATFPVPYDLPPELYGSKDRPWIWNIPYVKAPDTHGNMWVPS
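Tdp1 1 nM final; 15 min RT w/ cpd; substrate 15 nM, 5 min; beads 10 ug/ml, 10 min; AlphaScreen read. Neg ctrl: no enzyme.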
The depositor's hits bear a star; ? = inconclusive; nt = no result shown; ! = not confirmed by another sample; [ ] = another dose, or the depositor's remark. Rows were chosen to be rich in hits. Some 18% of all compounds tested hit in one or more screens of this group. Calls follow the shape of the dose curve; as a rule, active = well fitted curve in the direction sought with a large enough effect; inconclusive = small, poorly fitted or top-dose-only effect, or another doubt; inactive = no such curve, though single readings can be large; an effect the other way counts as inactive or inconclusive. % is scaled to controls: 0 for no effect and ±100 for the full control effect; potency is read from the fitted curve at half-maximal effect.

SMILES	PLK1 PBD inh	VDR inh	DT40 TDP1 CPT	DT40 TDP1 no CPT	KAT2A inh	TDP1 block
COC(=O)COc1cccc2c(=O)n(CC(=O)NCc3ccc(F)cc3)ccc12	-16%	-2%	1µM*	1.2µM*	-1%	nt
COc1ccc(CCNC(=S)Nc2ccc(OC)cc2)cc1	21µM*	-23%	?	?	2%	8%
CCCCN(Cc1cccs1)S(=O)(=O)c1cc(-c2cc(C)no2)ccc1C	nt	2%	?	?	-17%	-8%
C[C@H](NC(=O)c1nc[nH]c1C(=O)N[C@@H](C)c1ccccc1)C(=O)OC(C)(C)C	-3%	-14%	?	3%	5%	3%
COc1ccc(Nc2ccc(OC)cc2)cc1	-12%	-17%	-15%	-4%	-21%	8%
COC(=O)[C@@]1(Cc2ccccc2)[C@@H]2C(=CC(=O)[C@H]2CC(=O)C(=O)N(C)C)CN1C(=O)c1ccccc1	-2%	?	9.2µM*	8.2µM*	0%	-4%
Cc1cn([C@H]2C[C@H](O)[C@@H](/C=C/C(=O)NCCc3cccs3)O2)c(=O)[nH]c1=O	4%	nt	3%	6%	nt	nt
C=CCN1C(c2ccc(Br)cc2)=CS/C1=C(/C#N)c1nnc(N2CCOCC2)n1-c1ccccc1	-13%	-5%	7.3µM*	8.2µM*	-11%	1%
CC(=O)N1CCN(c2ccc(NCc3cccc4ccccc34)cc2)CC1	24µM*	?	?	?	-27%	nt
CC(=O)/C=C1\N(C)c2ccc(C)cc2C1(C)C	-9%	5%	6.5µM*	5.2µM*	-8%	1%
COc1ccc(/C=C/C(=O)c2ccc3c4c(cccc24)CC3)cc1OC	2%	-17%	21µM*	16µM*	-10%	-1%
Fc1ccc(NC(=S)Nc2cccnc2)cc1Cl	-24%	-18%	?	23µM*	-2%	5%
Cc1nc(-c2ccc(S(=O)(=O)Nc3cc(Cl)ccc3C)cc2)co1	nt	9%	-27%	?	-5%	10%
CCCC(=O)N1CCC1(C)C(=O)NS(=O)(=O)c1ccccc1Cl (configuration not stated)	4%	nt	-13%	1%	nt	nt
[O-][n+]1c2ccccc2c2n1CCN1CCOC21c1ccc(Cl)cc1 (configuration not stated)	?	-8%	2.1µM*	7.3µM*	3%	1%
Cc1cc(Nc2nc3ccccc3nc2Cl)n(-c2ccccc2)n1	-6%	23%	18µM*	16µM*	-4%	-3%
COc1ccc(NC(=O)CSc2ccc(-c3sc(C)nc3C)nn2)cc1OC	-2%	5%	?	8.2µM*	?	6%
CCc1ccc2[nH]c(=O)c(CN(CCCN3CCOCC3)C(=O)Nc3ccccc3)cc2c1	-1%	14%	23µM*	21µM*	-1%	5%
Cc1nnc(NCc2n[nH]c(=O)c3ccccc23)c2ccccc12	-7%	61%	5.8µM*	10µM*	-2%	1%
CC12CCC(C(=O)NNC(=O)c3ccccc3)(OC1=O)C2(C)C (configuration not stated)	0%	17%	-12%	4%	0%	5%
CCCCCCCC(=O)N/N=C/c1cccnc1	-6%	-2%	-22%	-3%	0%	2%
COc1cccc(-c2nc(SCC(=O)NCC3CCCO3)c(-c3ccc(Cl)cc3)[nH]2)c1 (configuration not stated)	nt	-11%	?	?	-12%	2%[12.3 µM]
Cc1cccc(NC(=O)CN2C(=O)/C(=C3\SC(=S)N(CC4CCCO4)C3=O)c3ccccc32)c1 (configuration not stated)	0%	0%	-25%	?	-6%	4%
CC(C)NS(=O)(=O)c1ccc(Br)c(C(=O)OC(C)C(=O)NC2CCCCC2C)c1 (configuration not stated)	-6%	2%	-15%	?	3%	-2%[0.505 µM]
CCN(CC)S(=O)(=O)c1cccc(NC(=O)c2ccc(SC)cc2OC)c1	-4%	-8%	26µM*	7.3µM*	-14%	7%
SMILES	PLK1 PBD inh	VDR inh	DT40 TDP1 CPT	DT40 TDP1 no CPT	KAT2A inh	TDP1 block
Cc1cccc(NC(=O)CSc2nc3ccc(NC(=O)CCc4ccccc4)cc3s2)c1	nt	-3%	?	?	-8%	-4%
C#CCCCO/N=C1/C[C@@H](O)[C@@H](O)[C@@H]2[C@@H]3C(=O)N(C(C)(C)C)C(=O)[C@H]3CC[C@H]12	nt	nt	nt	nt	nt	4%[21 µM]
O=C(CSc1nncc2ccccc12)Nc1cccc(C(=O)O)c1	19µM*	-17%	-21%	3%	-2%	nt
O=C(NC1CC1)c1ccc(NC(=O)C2CCC2)cc1	19µM*	79µM*	?	?	nt	nt
Cc1ccc(S(=O)(=O)N(C)c2ccc(C(=O)Nc3ccccc3C(=O)N3CCOCC3)cc2)cc1	-10%	-11%	-16%	?	-7%	2%
CC1CC(C)CN(CCCNC(=O)c2ccc3c(c2)NC(=O)CS3)C1 (configuration not stated)	30µM*	-2%	4%	2%	-3%	0%
O=C(Nc1ccc(N2CCOCC2)cc1)c1cccc(S(=O)(=O)N2CCCCC2)c1	2%	-12%	15µM*	15µM*	-2%	-7%
O=C(CSc1nnc2c(n1)[nH]c1ccccc12)Nc1ccc(N2CCOCC2)cc1	?	4%	?	?	-22%	6%
COc1ccc(NC(=O)N(Cc2ccco2)C2CCN(C(C)=O)CC2)c(OC)c1	nt	12%	0%	?	-17%	4%
CC1(C(=O)Nc2cccc3ncccc23)CCN1C(=O)C1(c2ccccc2)CC1 (configuration not stated)	-13%	nt	-5%	-5%	nt	nt
O=C(Nc1ccc(N2CCOCC2)c(Cl)c1)c1ccc(Br)o1	-4%	5%	?	11µM*	-4%	1%
CN1c2ccccc2-c2ccccc2S1(=O)=O	-10%	-2%	32µM*	?	nt	nt
CCOc1cc(NC(=S)NCC2CCCO2)c(OCC)cc1NC(=O)c1ccccc1C (configuration not stated)	0%	-5%	29µM*	?	-9%	6%
COc1ccc(NC(=S)Nc2ccc(F)cc2)c(OC)c1	-15%	8%	?	?	nt	nt
CC(=O)N(Cc1ccccc1C)c1cccc(C)c1C	-9%	4%	-14%	-24%	-3%	5%
